Experimental findings from PubChem BioAssay are described below.

Assay [1] concerns TRPC4 beta (transient receptor potential cation channel C4), mouse. Description: activators of mouse TRPC4 channel, confirmation, cell-based, Fluo4 calcium, HEK293 TRPC4beta/mu-opioid, duplicates, 10 µM (AID 2426). The note with it: Fluo4 calcium fluorescence, at 10 µM; stronger effect = higher value.
For assay [2], the system named is transient receptor potential cation channel C4 beta (TRPC4), mouse. Briefly: activators of mouse TRPC4 channel, confirmation, cell-based, second round, Fluo4, HEK293 TRPC4beta/mu-opioid, 1 µM (AID 2461;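 active = primary screen active and over 50% activation in each of two duplicate runs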). The note with it: Fluo4 calcium fluorescence, at 1 µM; stronger effect = higher value.
Assay [3] deals with TRPC4 (transient receptor potential cation channel C4 beta), mouse. Description: positive allosteric modulators of mouse TRPC4, confirmation, cell-based, second round, Fluo-4, HEK293 TRPC4beta/mu-opioid, 1 µM (AID 2554;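 active = primary screen hit whose fluorescence ratio, in both repeats, exceeds the weak agonist control mean by 3 SD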). Particulars: DAMGO EC20, Fluo-4 calcium flux, at 1 µM; stronger effect = higher value. (A change in cytosolic calcium serves as a functional read-out for many receptors and channels.)

For assay [4], the system named is TRPC4 beta (transient receptor potential cation channel C4), mouse. Description: positive allosteric modulators of mouse TRPC4, confirmation, cell-based, Fluo-4, HEK293 TRPC4beta/mu-opioid (AID 2555;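 active = primary screen hit whose calcium fluorescence ratio, in both repeats, exceeds the weak agonist control mean by 3 SD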). The note with it: DAMGO EC20, Fluo-4 calcium flux, at 10 µM; stronger effect = higher value.
Assay [5] addresses Short transient receptor potential channel 4 (Mus musculus) (UniProt Q9QUQ5). Briefly: inhibitors of mouse TRPC4 channel, confirmation, cell-based, Fluo4, HEK293 TRPC4beta/mu-opioid (AID 2636;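 active = calcium signal cut by more than 3 SD below the full-agonist control yet still positive, in both repeats and the earlier primary screen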). The note with it: DAMGO, Fluo4 calcium flux, at 10 µM; stronger effect = higher value.
The target is the same in assay [6]. Description: inhibitors of mouse TRPC4 channel, confirmation, cell-based, second round, Fluo4, HEK293 TRPC4beta/mu-opioid, 1 µM (AID 2637;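 active = calcium signal ratio cut to more than 3 SD under the fully stimulated control mean yet still positive, in both repeats and the primary screen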;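 for inhibition: percent of integrated ratio relative to wells lacking test compound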). Particulars: Fluo4 calcium flux, DAMGO, at 1 µM; stronger effect = higher value.
Assay [7] has the same target. Description: mouse TRPC4 channel activators, dose response, cell-based, HEK293 TRPC4/mu-opioid, Fluo-4 calcium (AID 434937;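 active = primary screen activator hit with a dose response curve and TRPC4 channel activation at any tested dose; inactive = no activation, no dose response, or not a primary hit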).
Assay [8] shares this target. Briefly: TRPC4 positive allosteric modulators, dose response, cell-based, HEK293 TRPC4/mu-opioid, Fluo-4 calcium, EC20 DAMGO (AID 434941;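 active = earlier screen potentiator hit that boosts the TRPC4 ion channel at some dose, with a dose response; inactive = no potentiation, no dose response, or not a prior hit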;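 note: calcium entry triggered by an EC20 dose of DAMGO at the co-expressed mu-opioid receptor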).
The target in assay [9] is Short transient receptor potential channel 6 (Mus musculus) (UniProt Q61143). Description: inhibition of mouse TRPC6 channel, confirmation, selectivity assay for TRPC4 inhibitor project, cell-based, HEK293, membrane potential dye, duplicate (AID 434948;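 active = active in primary screen and both duplicates, each dropping signal beyond three positive-control SD with fluorescence still positive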). Particulars: HEK293 TRPC6, membrane potential dye fluorescence, at 10 µM, stimulated with maximal-effect acetylcholine; stronger effect = higher value.

Assay [10] has the same target. Description: activation of mouse TRPC6 channel, confirmation, selectivity assay for TRPC4 activator project, cell-based, HEK293, membrane potential dye, duplicate (AID 434950;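 active = membrane potential signal rise above negative control mean plus 3 SD in both duplicates, also active in the earlier TRPC4 screen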). The note with it: HEK293 TRPC6, membrane potential fluorescence, at 10 µM; stronger effect = higher value.
The target is the same in assay [11]. Description: TRPC6 potentiation by TRPC4 potentiator hits, confirmation, selectivity assay for TRPC4 potentiator project, HEK293 cells, membrane potential dye, duplicate (AID 434952;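 active = compound raising the membrane signal above positive-control mean plus 3 SD in both repeats, and a primary screen hit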). Particulars: HEK293 TRPC6, membrane potential dye fluorescence, at 10 µM, maximal acetylcholine added after compound; stronger effect = higher value.
Assay [12] deals with Short transient receptor potential channel 4 (Mus musculus) (UniProt Q9QUQ5). Description: calcium flux activators in TRPC4/5HT1a cells, counter-screen for TRPC4 activator project, cell-based, second counter screen, HEK293 TRPC4/5HT1a, Fluo-4 (AID 434977;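 active = calcium signal rise above buffer-control mean plus 5 SD in both duplicates, and also a hit in the primary screen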). The note with it: Fluo-4 calcium flux, at 10 µM; stronger effect = higher value.
Assay [13] is described as follows: calcium flux inhibitors in TRPC4/5HT1a cells, confirmation, counter-screen for TRPC4 inhibitor project, cell-based, second counter screen, HEK293 TRPC4/5HT1a, Fluo-4 (AID 434978;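 active = primary screen active whose calcium signal fell more than 3 SD beyond the full-serotonin control mean in both duplicate plates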;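 for outcome: serotonin given first at submaximal then at maximal dose after compound preincubation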). Particulars: Fluo-4 calcium flux, at 10 µM, serotonin added to trigger calcium flux; stronger effect = higher value.
The subject of assay [14] is TRPC4 (mouse), co-expressed with 5HT1a in HEK293. Briefly: calcium flux potentiators in TRPC4/5HT1a cells, confirmation, counter-screen for TRPC4 potentiator project, cell-based, second counter screen, HEK293 TRPC4/5HT1a, Fluo-4 (AID 434979;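 active = signal rise over 3 SD above mean of control wells given weak agonist, in both repeats and first screen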). Particulars: Fluo-4 calcium flux, at 10 µM, serotonin added at its EC20 dose; stronger effect = higher value.
Assay [15] in a line: calcium flux activation in mu-opioid HEK293 cells, confirmation, counter-screen for TRPC4 activator project, cell-based, HEK293 mu-opioid receptor line (AID 449723;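 active = hit in primary screen, with calcium signal over 5 SD above buffer well mean in both duplicates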;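 note: counter screen cells carry the mu-opioid receptor alone and lack TRPC4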). The note with it: Fluo-4 calcium fluorescence, at 10 µM; stronger effect = higher value.
The nature of assay [16]: calcium flux enhancement in mu-opioid HEK293 cells, confirmation, counter-screen for TRPC4 allosteric potentiator project, cell-based, HEK293 mu-opioid receptor line (AID 449724;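 active = calcium signal rise more than 3 SD above the low-dose agonist control mean, in both duplicate plates and the primary screen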;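 note: HEK293 cells carrying mu-opioid receptor only with no TRPC4 channel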). The note with it: Fluo-4 calcium flux, at 10 µM, compound added before EC20 DAMGO stimulus; stronger effect = higher value.

Molecules are shown by their SMILES. For some assays here: Potency and affinity values are given separately. Activity calls are given as the source filed them.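 Rule for the calls, unless noted: active = fluorescence ratio normalized to control raised more than 50% in primary screen plus both repeat runs; inactive = the rest.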

Short transient receptor potential channel 4 (Mus musculus), sequence (Q9QUQ5 whole entry, looked up): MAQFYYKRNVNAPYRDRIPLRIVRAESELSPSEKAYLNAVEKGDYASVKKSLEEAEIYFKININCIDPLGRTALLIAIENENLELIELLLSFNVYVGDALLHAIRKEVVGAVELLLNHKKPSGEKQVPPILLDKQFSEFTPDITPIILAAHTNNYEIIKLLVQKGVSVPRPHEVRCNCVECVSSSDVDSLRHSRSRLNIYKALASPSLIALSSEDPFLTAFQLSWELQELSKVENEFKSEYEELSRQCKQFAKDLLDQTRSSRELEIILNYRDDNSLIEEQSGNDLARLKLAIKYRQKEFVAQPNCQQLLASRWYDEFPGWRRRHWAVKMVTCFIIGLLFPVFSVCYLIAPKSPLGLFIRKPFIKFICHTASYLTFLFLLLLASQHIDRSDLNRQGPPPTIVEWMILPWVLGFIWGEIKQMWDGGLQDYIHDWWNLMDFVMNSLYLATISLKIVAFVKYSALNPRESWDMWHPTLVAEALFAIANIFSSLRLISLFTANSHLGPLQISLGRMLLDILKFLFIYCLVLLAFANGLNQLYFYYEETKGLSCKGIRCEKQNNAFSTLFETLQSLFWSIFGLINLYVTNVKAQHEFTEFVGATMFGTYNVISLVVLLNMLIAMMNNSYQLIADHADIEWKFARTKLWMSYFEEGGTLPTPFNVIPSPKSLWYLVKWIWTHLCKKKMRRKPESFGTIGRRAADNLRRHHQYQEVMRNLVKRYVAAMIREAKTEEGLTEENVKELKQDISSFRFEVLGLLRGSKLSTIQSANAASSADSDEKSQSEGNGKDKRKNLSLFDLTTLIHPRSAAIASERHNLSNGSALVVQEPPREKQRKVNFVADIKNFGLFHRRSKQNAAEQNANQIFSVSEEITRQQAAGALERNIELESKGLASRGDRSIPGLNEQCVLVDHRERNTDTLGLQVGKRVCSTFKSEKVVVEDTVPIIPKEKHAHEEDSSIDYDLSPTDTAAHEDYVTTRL
Short transient receptor potential channel 6 (Mus musculus), sequence (Q61143 whole entry, looked up): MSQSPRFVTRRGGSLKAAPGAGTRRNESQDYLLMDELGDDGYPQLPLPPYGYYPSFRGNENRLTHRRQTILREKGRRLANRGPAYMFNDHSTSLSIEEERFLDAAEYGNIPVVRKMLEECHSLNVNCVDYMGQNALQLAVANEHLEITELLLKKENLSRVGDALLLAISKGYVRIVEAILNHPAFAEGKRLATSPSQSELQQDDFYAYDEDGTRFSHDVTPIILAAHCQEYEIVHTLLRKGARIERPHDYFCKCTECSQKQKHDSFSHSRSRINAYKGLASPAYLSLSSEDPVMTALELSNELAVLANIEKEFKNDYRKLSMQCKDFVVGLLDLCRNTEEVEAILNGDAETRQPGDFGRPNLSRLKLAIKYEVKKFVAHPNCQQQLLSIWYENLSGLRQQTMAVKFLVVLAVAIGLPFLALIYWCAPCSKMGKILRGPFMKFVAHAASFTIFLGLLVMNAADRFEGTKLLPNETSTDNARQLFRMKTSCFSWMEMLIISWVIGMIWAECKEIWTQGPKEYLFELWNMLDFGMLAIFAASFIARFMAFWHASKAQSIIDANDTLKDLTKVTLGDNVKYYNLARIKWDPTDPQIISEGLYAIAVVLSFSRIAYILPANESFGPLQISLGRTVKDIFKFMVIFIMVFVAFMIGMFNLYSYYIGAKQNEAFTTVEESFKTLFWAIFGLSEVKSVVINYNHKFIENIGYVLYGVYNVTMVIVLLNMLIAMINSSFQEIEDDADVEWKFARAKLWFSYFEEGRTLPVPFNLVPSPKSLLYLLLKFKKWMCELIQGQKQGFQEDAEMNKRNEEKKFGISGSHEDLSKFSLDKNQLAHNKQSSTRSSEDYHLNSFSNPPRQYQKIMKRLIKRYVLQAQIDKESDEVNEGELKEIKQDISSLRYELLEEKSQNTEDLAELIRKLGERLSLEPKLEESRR

As usually defined, the inhibition is the share of the control response that was lost under treatment. As to `COc1ccc(Sc2nc(-c3ccccc3)ncc2C(=O)O)cc1`, the outcome in assay [1], in [2], in assay [3], in [4], in assay [6] and in [7] was inactive. The result in assay [8], in assay [9], in assay [10], in assay [11], in assay [12] and in assay [14] was inactive. Further, the result in [15] and in [16] was inactive. The values for the inhibition in [5] and in [13] were 48% (active) and 45.5% (active), respectively.

For the compound `C=C(C)Cn1c(SCC)nc2ccccc2c1=O`, the result in assay [1], in [2], in [3], in [4], in assay [6] and in assay [7] was inactive. The outcome in assay [8], in assay [9], in assay [10], in [11], in assay [12] and in assay [14] was inactive. Besides, the result in assay [15] and in [16] was inactive. Further, the results for the inhibition in [5] and in assay [13] were 96% (active) and 21.3% (active), respectively.

As to `CCOC(=O)C1(CC2CC2)CCN(Cc2cc(Cl)c(O)c(OC)c2)CC1`, the result in assay [1], in [2], in [3], in [4], in assay [6] and in assay [7] was inactive. The outcome in assay [8], in assay [9], in [10], in assay [11], in assay [12] and in assay [13] was inactive. In addition, the outcome in assay [14], in assay [15] and in assay [16] was inactive. In addition, the inhibition in assay [5] was 71% (active).

As for `COc1ccc(-c2csc(NC(=O)Cc3cccc4ccccc34)c2C(=O)O)cc1`, the outcome in assay [1], in assay [2], in assay [3], in assay [4], in [6] and in assay [7] was inactive. Besides, the result in assay [8], in assay [9], in assay [10], in assay [11], in assay [12] and in assay [14] was inactive. The outcome in assay [15] and in assay [16] was inactive. The values for the inhibition in assay [5] and in assay [13] were 90% (active) and 40.2% (active), respectively.

On to `COc1ccc(/C=C2/SC(=S)N(CCCC(=O)Nc3ccccc3C(=O)O)C2=O)cc1`, for which the outcome in assay [1], in assay [2], in assay [3], in assay [4], in assay [7] and in assay [8] was inactive. Further, the compound was classed as inactive in assay [9], in [10], in assay [11], in assay [12], in assay [14] and in [15]. Further, the outcome in assay [16] was inactive. Moreover, the inhibition is 81% (active) in assay [5], 48% (active) in assay [6] and 36.7% (active) in assay [13].

Consider `O=C(Nc1ccccc1N1CCN(C(=O)c2ccccc2)CC1)c1ccc(Br)o1`, for which the result in [1], in [2], in assay [3], in assay [4], in [7] and in assay [8] was inactive. For the same compound, the call in [9], in assay [10], in [11], in assay [12], in [14] and in [15] was inactive. In addition, in assay [16], the result was inactive. Besides, the inhibition in assay [5] is 82% (active); in assay [6], 57% (active); in assay [13] it was 31.6% (active).

With `CN(C)C(CNC(=O)c1oc2ccccc2c1CSc1ncn[nH]1)c1ccco1` (stereo not drawn), the result in assay [1], in assay [2], in [3], in assay [4], in [7] and in assay [8] was inactive. Further, the result in assay [9], in [10], in assay [11], in assay [12], in assay [13] and in assay [14] was inactive. Moreover, the outcome in [15] and in assay [16] was inactive. Also, the values for the inhibition in assay [5] and in [6] were 85% (active) and 48% (active), respectively.

On to `COC(=O)c1ccc(Nc2cc(C)nc3ccccc23)cc1`, for which the result in [1], in assay [2], in assay [3], in assay [4], in [6] and in [7] was inactive. The result in [8], in assay [10], in assay [11], in assay [12], in assay [14] and in assay [15] was inactive. For the same compound, the result in assay [16] was inactive. In addition, the inhibition in assay [5] is 98% (active); in assay [9] it was 50% (active); in [13], 19.9% (active).
